Results filed as inconclusive are left out. A number with no mark means an inactive call. The source made the active and inactive calls. Calls come from the whole dose curve; as a rule, active = well fitted curve in the direction sought with a large enough effect; inconclusive = small, poorly fitted or top-dose-only effect, or another doubt; inactive = no such curve, though single readings can be large; an effect the other way counts as inactive or inconclusive. Where a SMILES comes first, the peptide text is derived from it.

Among the data in PubChem BioAssay (NCATS) are Potency and activity change, negative = inhibition values, retold here.

Assay [1] concerns Zika virus NS2B-NS3 protease. Description: Primary screen GU AMC qHTS for Zika virus inhibitors (AID 1347154).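 For activity change, negative = inhibition: 0% = no-inhibitor control and -100% = no-enzyme control.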 Note: nearly all actives have a fitted effect of over 70% in size. Note: potency is the fitted concentration of half-maximal effect. The method in brief: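 Fluorogenic AMC-substrate cleavage by noncovalent NS2B-NS3 protease complex (25 nM, pH 8.0 Tris buffer with Tween 20) followed for 15 minutes at room temperature (~20% conversion). Percent inhibition from ex340/em450 signal change, fitted by 4-parameter Hill equation.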
A general note: qHTS replaces the single test concentration by a dilution series.

Assay [2] in a line: Primary qHTS for small molecule stabilizers of the endoplasmic reticulum resident proteome: Secreted ER Calcium Modulated Protein (SERCaMP) assay (AID 1508630). Note: % is set by controls: 0 for no effect and ±100 for the full control effect. The method in brief:
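GLuc-SERCaMP-expressing SH-SY5Y cells, pretreated 16 h with compound, are challenged with thapsigargin to empty ER calcium stores; after 4 h, coelenterazine is added directly to the medium and luminescence is imaged.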

Consider `c1ccc2[nH]c(NCCCc3cnc[nH]3)nc2c1`, for which the Potency result in assay [1] and in assay [2] was “inactive” each time.
Consider `CCCCCCCCCCCCCCCCOCC(CO)OC` (centres undefined), for which the figures for the activity change, negative = inhibition in assay [1] and in assay [2] were 21.3% [at 6.83 µM] and -17.7% [at 3.88 µM], respectively.
In the case of `CC(C)OC(=O)c1cn(Cc2c(F)cccc2F)c2sc(-c3ccc(NC(=O)C(C)C)cc3)c(CN(C)Cc3ccccc3)c2c1=O`, the Potency entry in assay [1] and in assay [2] was “inactive” throughout.
Consider `c1ccc(CN(CCN(Cc2ccccn2)Cc2ccccn2)Cc2ccccn2)nc1`, for which the Potency entry in assay [1] and in assay [2] was “inactive” in each case.
On to `CCCC1OC2CC3C4CCC5=CC(=O)C=CC5(C)C4C(O)CC3(C)C2(C(=O)CO)O1` (centres undefined), for which the Potency entry in assay [1] and in assay [2] was “inactive” throughout.
As for `COCCCCCCCCCCCC(=O)O`, the activity change, negative = inhibition is 13.2% [at 6.83 µM] in assay [1] and -27.3% [at 3.88 µM] in assay [2].
With `NCCCC[C@@H](N)C(=O)O`, the Potency result in assay [1] and in assay [2] was “inactive” throughout.
Regarding `CC[C@]1(O)C[C@@H]2CN(CCc3c([nH]c4ccccc34)[C@@](C(=O)OC)(c3cc4c(cc3OC)N(C)C3[C@]45CCN4CC=C[C@](CC)(C45)[C@@H](OC(C)=O)[C@]3(O)C(=O)OC)C2)C1` (some centres undefined), the Potency entry in assay [1] and in assay [2] was “inactive” in each case.
In the case of `CC(C)C[C@H](NC(=O)[C@H](CCCCN)NC(=O)[C@H](CCCNC(=N)N)NC(=O)[C@H](C)NC(=O)[C@H](CO)NC(=O)[C@H](CCCCN)NC(=O)[C@H](CCCNC(=N)N)NC(=O)[C@H](C)NC(=O)CNC(=O)[C@@H](NC(=O)[C@H](Cc1ccccc1)NC(=O)CNC(=O)CNC(=O)[C@@H](N)Cc1ccccc1)[C@H](C)O)C(=O)N[C@@H](C)C(=O)N[C@@H](CC(N)=O)C(=O)N[C@@H](CCC(N)=O)C(=O)O`, the activity change, negative = inhibition in assay [1] is -13.5% [at 6.83 µM]; in assay [2] it was 13.9% [at 3.88 µM].
Turning to `N#Cc1ccccc1OCC(O)CNCCNC(=O)Nc1ccccc1` (centres undefined), the Potency result in assay [1] and in assay [2] was “inactive” each time.
Take `CCCCCCCCCCC1=C(C)C(=O)C(OC)=C(OC)C1=O`: the Potency result in assay [1] and in assay [2] was “inactive” throughout.
As for `COc1cccc2c1C(=O)c1c(O)c3c(c(O)c1C2=O)C[C@@](O)(C(=O)CO)C[C@@H]3O[C@@H]1C[C@H](N)[C@H](O)[C@H](C)O1`, the Potency result in assay [1] and in assay [2] was “inactive” each time.
Turning to `CC(CCCCC(=O)Nc1ccc(C(F)(F)F)cc1)NCCc1cnc[nH]1` (centres undefined), the Potency result in assay [1] and in assay [2] was “inactive” each time.
Take `N[C@@]1(C(=O)O)CO[C@H]2[C@H](C(=O)O)[C@H]21`: the Potency entry in assay [1] and in assay [2] was “inactive” throughout.
Consider `CNc1ncnc2c1ncn2[C@H]1C[C@H](O)[C@@H](CO)O1`, for which the Potency result in assay [1] and in assay [2] was “inactive” each time.
On to `CCCCCCCC/C=C\C/C=C\C/C=C\CCCC(=O)NCCO`, for which the figures for the activity change, negative = inhibition in assay [1] and in assay [2] were 9.89% [at 6.83 µM] and -21.6% [at 3.88 µM], respectively.
With `COc1ccc(CCNC(=O)C(=O)c2c[nH]c3ccccc23)cc1`, the Potency result in assay [1] and in assay [2] was “inactive” in each case.
With `CCCCCCCCCC(=O)N[C@H](CN1CCOCC1)[C@H](O)c1ccccc1`, the activity change, negative = inhibition was 6.71% [at 6.83 µM] in assay [1] and 9.26% [at 3.88 µM] in assay [2].
On to `COC(=O)[C@H](Cc1ccc(C#Cc2ccccc2)cc1)NC(=O)C[C@H]1CCCN(C(=N)N)C1`, for which the Potency result in assay [1] and in assay [2] was “inactive” throughout.
With `CCCCCCCC/C=C\CCCCCCCC(=O)OC[C@@H](O)COP(=O)(O)O`, the values for the activity change, negative = inhibition in assay [1] and in assay [2] were 20.5% [at 6.83 µM] and -10.9% [at 3.88 µM], respectively.
For the molecule `CCCCC/C=C\C/C=C\C/C=C\C/C=C\CCCC(=O)O[C@@H](CO)COCCCCCCCCCCCCCCCC`, the results for the activity change, negative = inhibition in assay [1] and in assay [2] were 9.81% [at 6.83 µM] and -14% [at 3.88 µM], respectively.
For `C[C@@H](O)CNC(C)(C)CC(=O)N[C@@H]1CCc2ccccc2N(Cc2ccc(-c3ccccc3-c3nn[nH]n3)cc2)C1=O`, the Potency result in assay [1] and in assay [2] was “inactive” in each case.
As to `CCCN1CCCC(c2cccc(S(C)(=O)=O)c2)C1` (centres undefined), the Potency result in assay [1] and in assay [2] was “inactive” in each case.
Turning to `C[C@@H](Cc1ccccc1)Nc1ncnc2c1ncn2[C@@H]1O[C@H](CO)[C@@H](O)[C@H]1O`, the Potency result in assay [1] and in assay [2] was “inactive” throughout.
Consider `CCCCC/C=C\C/C=C\CCCCCCCCCC(=O)O`, for which the activity change, negative = inhibition in assay [1] is -1.98% [at 6.83 µM]; in assay [2], -7.65% [at 3.88 µM].
With `CCCCC[C@H](O)CC[C@H]1[C@H](O)CC(=O)[C@@H]1CCCCCCC(=O)O`, the activity change, negative = inhibition in assay [1] is 15.4% [at 6.83 µM]; in assay [2], -15% [at 3.88 µM].
With `CNCC(=O)NCC(=O)N[C@@H](Cc1ccccc1)C(=O)N[C@@H](CC(C)C)C(=O)O` (HELM PEPTIDE1{[Sar].G.F.L}$$$$V2.0), the activity change, negative = inhibition in assay [1] is 7.91% [at 6.83 µM]; in assay [2] it was -6.57% [at 3.88 µM].
Take `CCCCCCCCCCCCC/C=C/[C@@H](O)[C@H](CO)NC(C)=O`: the activity change, negative = inhibition was 16.6% [at 6.83 µM] in assay [1] and 1.43% [at 3.88 µM] in assay [2].
With `CCCCC[C@H](O)/C=C/C=C\C=C\C=C\[C@@H](O)[C@@H](O)CCCC(=O)O`, the values for the activity change, negative = inhibition in assay [1] and in assay [2] were 15% [at 0.59 µM] and 7.52% [at 0.478 µM], respectively.
Consider `Oc1ccc(-c2c(-c3ccccc3)nn3c(C(F)(F)F)cc(C(F)(F)F)nc23)cc1`, for which the Potency result in assay [1] and in assay [2] was “inactive” throughout.
With `OCc1cc2c(cn1)[nH]c1ccccc12`, the Potency in assay [1] is 26.7 µM (active). For the same molecule, the Potency entry in assay [2] was “inactive”.
Taken in the same sequence, the figures for `CC(=O)N[C@@H](CSC/C=C(\C)CC/C=C(\C)CC/C=C(\C)CCC=C(C)C)C(=O)O` were “inactive” and “inactive”.
For `CCCCCCCC/C=C\CCCCCCCC(=O)OC[C@H](CO)OC(C)=O`, the activity change, negative = inhibition in assay [1] was 16.8% [at 6.83 µM]; in assay [2], -28% [at 3.88 µM].
With `COc1ccc(-n2[nH]c3c4c(ncc3c2=O)CCCCC4)cc1`, the Potency entry in assay [1] and in assay [2] was “inactive” throughout.
As for `COc1ccc(C2CC(c3c(O)cc(C)oc3=O)=NCCS2)c(OC)c1` (centres undefined), the Potency result in assay [1] and in assay [2] was “inactive” each time.
In the case of `CC(C)n1nnc2cc(C(=O)O)ccc21`, the Potency entry in assay [1] and in assay [2] was “inactive” throughout.
Turning to `CCCCCC(=O)/C=C/C=C\CCCCCCCC(=O)O`, the activity change, negative = inhibition in assay [1] was 0.325% [at 0.59 µM]; in assay [2], -7.64% [at 0.478 µM].
Regarding `CCCCCCCC(=O)OC[C@H](CO)OC(=O)CCCCCCC`, the activity change, negative = inhibition in assay [1] was 4.76% [at 6.83 µM]; in assay [2], -8.21% [at 3.88 µM].
Turning to `Nc1c(S(=O)(=O)O)cc(Nc2cccc3ccccc23)c2c1C(=O)c1ccccc1C2=O`, the Potency entry in assay [1] and in assay [2] was “inactive” throughout.
Consider `NCCn1oc(=O)[nH]c1=O`, for which the Potency entry in assay [1] and in assay [2] was “inactive” throughout.
Regarding `CC[C@@H](C)[C@@H](CO[C@@H](Cc1ccccc1)C(=O)N[C@@H](CCS(C)(=O)=O)C(=O)OC(C)C)NC[C@@H](N)CS`, the Potency entry in assay [1] and in assay [2] was “inactive” throughout.
Consider `NCCC(=O)c1ccccc1N`, for which the Potency result in assay [1] and in assay [2] was “inactive” each time.
For `C=NCc1cc2c(OC[C@@H](O)CNC(C)(C)C)cccc2[nH]1`, the Potency entry in assay [1] and in assay [2] was “inactive” throughout.
As for `CCCCC[C@H](O)/C=C/[C@H]1C=CC(=O)[C@@H]1CCCCCCC(=O)O`, the activity change, negative = inhibition in assay [1] was 16.3% [at 6.83 µM]; in assay [2] it was -11.3% [at 3.88 µM].
In the case of `Nc1ncnc2c1ncn2[C@H]1O[C@@H](CSCC[C@@H](N)C(=O)O)[C@H](O)[C@@H]1O`, the Potency result in assay [1] and in assay [2] was “inactive” each time.
Regarding `O=C(O)[C@H]1CCCN1`, the Potency result in assay [1] and in assay [2] was “inactive” throughout.
For `NC1=NC2C(N=C(Br)N2[C@@H]2O[C@H]3COP(=O)(O)O[C@@H]3[C@@H]2O)C(=O)N1` (some centres undefined), the Potency result in assay [1] and in assay [2] was “inactive” in each case.
For `CC(N)(COP(=O)(O)O)C(=O)O` (centres undefined), the Potency result in assay [1] and in assay [2] was “inactive” each time.
In the case of `CS(=O)(=O)Nc1c(O)ccc2c1CCCC2C1=NCCN1` (centres undefined), the Potency result in assay [1] and in assay [2] was “inactive” throughout.
`CNC(=S)NCCCCc1cnc[nH]1`: the Potency result in assay [1] and in assay [2] was “inactive” each time.
Take `CC1=C(/C=C/C(C)=C/C=C/C(C)=C/C(=O)O)C(C)(C)CCC1O` (centres undefined): the Potency result in assay [1] and in assay [2] was “inactive” in each case.
With `N[C@H](CS)C(=O)O`, the Potency result in assay [1] and in assay [2] was “inactive” each time.
For `NS(=O)(=O)c1nn2cc(-c3ccccc3)nc2s1`, the Potency result in assay [1] and in assay [2] was “inactive” in each case.
`COC(=O)[C@@H](c1ccccc1Cl)N1CCc2sccc2C1`: the Potency result in assay [1] and in assay [2] was “inactive” each time.
Regarding `OC[C@H]1O[C@@H](n2cnc3c(NC4CCCC4)nc(Cl)nc32)[C@H](O)[C@@H]1O`, the Potency entry in assay [1] and in assay [2] was “inactive” in each case.
Regarding `CCCCC/C=C\C/C=C\CCCCCCCC(=O)NCC(=O)O`, the activity change, negative = inhibition in assay [1] is 18.9% [at 6.83 µM]; in assay [2] it was -10.8% [at 3.88 µM].
With `N#C/C(=C\c1cc(Cl)cc(Cl)c1)c1cccnc1`, the Potency result in assay [1] and in assay [2] was “inactive” each time.
For the molecule `CCCCC[C@H](O)/C=C/[C@@H]1[C@@H](CC(=O)CCCCC(=O)O)[C@@H](O)C[C@H]1O`, the activity change, negative = inhibition in assay [1] is 7.57% [at 6.83 µM]; in assay [2], 35.8% [at 3.88 µM].
With `O=c1ccn([C@@H]2O[C@H](COP(=O)(O)OP(=O)(O)OP(=O)(O)O)[C@@H](O)[C@H]2O)c(=O)[nH]1`, the Potency result in assay [1] and in assay [2] was “inactive” each time.
Take `Nc1ncnc2c1ncn2[C@@H]1O[C@H](C(=O)NC2CC2)[C@@H](O)[C@H]1O`: the Potency result in assay [1] and in assay [2] was “inactive” throughout.
`CC(N)(C(=O)O)c1ccc(-c2nn[nH]n2)cc1` (centres undefined): the Potency entry in assay [1] and in assay [2] was “inactive” each time.
As for `C=C1Cc2c(Cl)cc3[nH]c4c5c3c2[C@@]2(O)[C@@H]1C[C@@H]2C(C)(C)O[C@H]5[C@@H]1CC[C@@]2(O)[C@@]35O[C@@H]3[C@@H](O)[C@@H](C(=O)O)O[C@H]5CC[C@]2(C)[C@@]41C`, the Potency entry in assay [1] and in assay [2] was “inactive” in each case.
